Screens deposited in PubChem by several laboratories.
ARNT TACC3 PPI = disruptors of ARNT/TACC3 protein interaction, primary screen, biochemical, AlphaScreen, single concentration. Transforming acidic coiled-coil-containing protein 3 (Homo sapiens), Q9Y6A5. AlphaScreen His-ARNT PAS-B/GST-TACC3 binding, luminescence; TACC3 fragment carries E629A point mutation. inhibition, % at 9.99 µM. actives 0.66% (n = 390,000);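 active means mean inhibition of replicates at least 50% and at least half of replicates each reaching 50%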;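 further: 0% = complete ARNT plus TACC3 wells and 100% = ARNT alone without TACC3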
Rin1-Abl PPI inh = inhibitors of Rin1-Abl protein binding, primary screen, biochemical, TR-FRET. Tyrosine-protein kinase ABL1 (Homo sapiens) + Ras and Rab interactor 1 (Homo sapiens), …. inhibition, % at 7.35 µM. actives 0.4% (n = 360,000). AID 588664, 2011; in the data active means inhibition above about 5%, passing the limit was not always enough
HGIII-sPLA2 inh = human group III sPLA2 inhibitors, primary screen, biochemical, QFRET, BODIPY PC-A2 liposome substrate. QFRET BODIPY PC-A2 liposome hydrolysis, fluorescence. inhibition, % at 12.2 µM. Group 3 secretory phospholipase A2 (Homo sapiens), Q9NZ20. actives 0.56% (n = 370,000). AID 743126, 2013;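 active means inhibition above mean plus 3 SD of compounds lying within the high and low control bounds, cut at about 19% in these data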;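 further: 0% = median of test compound wells and 100% = no enzyme DMSO wells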
Target sequence (Q9NZ20 whole entry, looked up): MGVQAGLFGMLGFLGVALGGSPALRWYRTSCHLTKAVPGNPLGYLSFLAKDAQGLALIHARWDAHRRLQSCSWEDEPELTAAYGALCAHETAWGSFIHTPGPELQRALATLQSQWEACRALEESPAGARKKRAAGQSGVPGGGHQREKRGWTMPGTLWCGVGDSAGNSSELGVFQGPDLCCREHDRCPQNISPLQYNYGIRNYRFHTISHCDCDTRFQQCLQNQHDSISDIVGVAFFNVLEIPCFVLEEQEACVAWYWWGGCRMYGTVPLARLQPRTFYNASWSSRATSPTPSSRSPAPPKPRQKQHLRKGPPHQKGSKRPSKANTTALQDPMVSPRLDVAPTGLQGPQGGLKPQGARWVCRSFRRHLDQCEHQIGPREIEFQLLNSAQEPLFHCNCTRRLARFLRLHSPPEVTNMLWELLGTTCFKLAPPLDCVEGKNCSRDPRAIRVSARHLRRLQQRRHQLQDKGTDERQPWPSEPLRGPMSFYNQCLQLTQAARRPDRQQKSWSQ
AI-2 QS modul = Vibrio harveyi AI-2 quorum sensing modulators, primary screen, JMH597 strain, luminescence/OD600 ratio | Vibrio harveyi JMH597 AI-2 luminescence/OD600 ratio, 9 h; stronger effect = lower value; strain lacks LuxN and CqsS sensors; 0 = neutral-control median | activity change, % at 7.5 µM | actives 0.4% (n = 300,000) | AID 2094, 2009; in the data active means activity change below about -75%, passing the limit was not always enough;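 further: luminescence divided by OD600 gain over 9 h not by final OD600 alone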
An asterisk follows results filed as active; · = no result given; + = active, no number; ! = not confirmed by another sample. A selection: hits, their analogues and other compounds. The true share with any hit is near 1.5%.

SMILES	ARNT TACC3 PPI	Rin1-Abl PPI inh	HGIII-sPLA2 inh	AI-2 QS modul
CO[C@@H]1CN(C)C(=O)c2ccc(NC(=O)C3CC3)cc2OC[C@@H](C)N(Cc2cc(F)ccc2F)C[C@H]1C	7	·	·	·
Cc1nc2ccccc2c(=O)n1/N=C/c1cc(Br)ccc1O	59*	-1	1	19
CNC(=O)C[C@@H]1CC[C@H]2[C@@H](COc3ccc(NC(=O)c4ccc(F)c(F)c4)cc3C(=O)N2C)O1	0	·	·	·
C=CCN=c1scc(-c2ccccc2)n1/N=C/c1ccccn1	47*	-2	-2	0
COC(=O)c1c2oc(c1C(=O)OC)C(=O)N(C)Cc1cn(nn1)C[C@@H](Cc1ccccc1)NC(=O)N[C@H](CO)CC2	-3	·	·	·
O=C(NC1=C(Nc2ccc(Cl)cc2)C(=O)c2ccccc2C1=O)c1ccccc1	51*	-10	13	11
Cc1nnc(SCc2ccccn2)n(N)c1=O	+	-4	0	31
COc1ccccc1NC(=O)N[C@H]1CC[C@@H](CC(=O)NCc2ccc(Cl)c(Cl)c2)O[C@@H]1CO	1	·	·	·
O=C(Cc1cccs1)NNC(=S)NC(=O)c1ccco1	17	1	19	-84*
O=C(O)Cc1sc(N/N=C\c2ccccc2)nc1-c1ccccc1	2	3	23*	16
O=C(NC(=S)NNC(=O)c1cnccn1)c1ccc(F)cc1	68*	-1	4	-89*
Cc1ccc(S(=O)(=O)N2CC[C@@H]3[C@@H](CO)Nc4ccc(C#Cc5ccccc5F)cc4[C@@H]32)cc1	9	·	·	·
CO[C@@H]1CN(C)C(=O)c2cc(NS(=O)(=O)c3ccc(C)cc3)ccc2OC[C@H](C)N(C)C[C@H]1C	9	·	·	·
O=C(C[n+]1ccccc1)N/N=C/c1cc(Br)cc(Br)c1O	64*	-6	·	-149*
COc1ccc(NC(=O)N(C)C[C@H]2Oc3ncc(C#CCC(C)C)cc3C(=O)N([C@H](C)CO)C[C@@H]2C)cc1	7	·	·	·
Oc1c(CNc2ccccc2)cc(COCc2ccccc2)c2cccnc12	57*	-2	-3	·
c1ccc(-c2ccccn2)nc1	-3	-4	-1	12
Cc1noc(C)c1NC(=O)N[C@@H]1C=C[C@H](CC(=O)NCCCN(C)C)O[C@@H]1CO	-6	·	·	·
Cc1ccc(N=Nc2cc(C)ccc2O)c(C)c1	0	2	9	7
C=CCc1c(C)nc(C)nc1N/N=C/c1ccccc1O	64*	-1	0	23
O=S1(=O)CC=C(CSC(=S)NC2CCS(=O)(=O)C2)C1 (stereo not drawn)	-1	1	11	-83*
O=C(CNC(=O)c1ccncc1)N/N=C/c1cc(Br)ccc1O	46*	-2	15	-23
Cc1ccc(S(=O)(=O)N(C)C[C@@H]2Oc3ccc(NC(=O)Cn4cnnn4)cc3C(=O)N([C@@H](C)CO)C[C@H]2C)cc1	+!	4	-8	·
Cc1cc(NC(=O)CC(C)C)c(=O)n(Cc2ccccc2F)c1	+	-2	8	2
C[C@@H]1CCCCO[C@H](CN(C)Cc2ccc3c(c2)OCO3)[C@@H](C)CN([C@@H](C)CO)C(=O)c2cc(NS(=O)(=O)c3ccc(Cl)cc3)ccc2O1	12	·	·	·
Cc1[nH]c(=O)[nH]c(=O)c1/C=N/NC(=O)[C@@H](NC(=O)OC(C)(C)C)C(C)C	47*	-1	-3	21
O=C(O)c1ccc(Cl)c(S(=O)(=O)N2CCCC2)c1	-4	1	3	19
Cc1cccc(S(=O)(=O)N2C[C@H]3[C@@H](c4ccccc42)[C@H](CO)N3Cc2ccccn2)c1	20*	·	·	·
O=C(N/N=C/C=C\c1ccco1)c1ccccn1	68*	3	-7	5
C[C@H]1CN([C@@H](C)CO)C(=O)c2cc(C#Cc3cccnc3)cnc2O[C@@H]1CN(C)Cc1ccc(F)cc1	2	·	·	·
